In the library only some 2.8% were active in any assay of this set; here they are far more common.
Pol iota inh: qHTS for Inhibitors of Polymerase Iota; Pol iota fluorescent replication assay, 10 min; Potency, µM (doses to about 115 µM), without a hit: at the highest dose activity, negative = inhibition, usual class: inhibitors; 1% of 390,000 active; also: potency is read from the fitted curve at half-maximal effect
Target sequence (Q9UNA4 whole entry, looked up): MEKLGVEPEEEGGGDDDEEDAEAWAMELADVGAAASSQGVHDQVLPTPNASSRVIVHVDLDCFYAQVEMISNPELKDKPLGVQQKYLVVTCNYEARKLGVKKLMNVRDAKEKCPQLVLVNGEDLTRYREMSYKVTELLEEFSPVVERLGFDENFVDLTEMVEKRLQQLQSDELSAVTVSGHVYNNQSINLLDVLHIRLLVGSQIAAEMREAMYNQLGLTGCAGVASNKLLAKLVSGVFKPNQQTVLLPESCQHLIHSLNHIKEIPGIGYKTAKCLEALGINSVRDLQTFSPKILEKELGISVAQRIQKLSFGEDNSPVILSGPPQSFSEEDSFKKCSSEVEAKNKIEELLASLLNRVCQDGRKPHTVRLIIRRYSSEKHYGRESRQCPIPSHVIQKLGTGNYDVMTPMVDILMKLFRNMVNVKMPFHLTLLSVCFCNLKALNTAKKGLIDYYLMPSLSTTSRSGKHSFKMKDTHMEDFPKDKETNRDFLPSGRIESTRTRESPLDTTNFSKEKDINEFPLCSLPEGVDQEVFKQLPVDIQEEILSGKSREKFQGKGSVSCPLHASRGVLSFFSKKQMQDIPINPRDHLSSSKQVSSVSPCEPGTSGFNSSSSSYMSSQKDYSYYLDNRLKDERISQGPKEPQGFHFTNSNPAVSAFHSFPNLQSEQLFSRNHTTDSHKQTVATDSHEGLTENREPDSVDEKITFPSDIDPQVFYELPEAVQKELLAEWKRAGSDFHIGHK
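Fluorescent replication assay read twice, at 0 min and 10 min after adding 50 nM (final) substrate. Enzyme (10 nM) and compounds were first incubated 15 min at room temperature; enzyme-free buffer wells were negative controls.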
Pol beta inh: qHTS Assay for Inhibitors of DNA Polymerase Beta; Pol beta primer extension/strand displacement, fluorescence kinetic; 1.3% of 340,000 active; AID 485314, 2010; Potency, µM (highest dose often 114 µM), without a hit: top-dose activity change, negative = inhibition, hits mostly inhibitors; P06746; also: potency is read from the fitted curve at half-maximal effect; % is scaled to controls: 0 for no effect and ±100 for the full control effect
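Reaction started by 50 nM substrate onto compound-treated Pol beta (10 nM, 15 min preincubation, room temperature); plates read at 0 min and 10 min. Normalized concentration-effect data fitted by four-parameter Hill equation.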
PI5P4Ka inh: qHTS for Inhibitors of phosphatidylinositol 5-phosphate 4-kinase (PI5P4K). 1.2% of 330,000 active. max response, %. Phosphatidylinositol 5-phosphate 4-kinase type-2 alpha (Homo sapiens), P48426. PI5P4Kalpha enzyme, ADP-Glo luminescence, 60 min; hits give low values; active = max response of -50% or lower; inconclusive = between -30% and -50%; inactive = -30% or higher; also: value at the top dose of about 77 µM; % is scaled to controls: 0 for no effect and ±100 for the full control effect
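Human PI5P4Kalpha with substrate in 0.038 M HEPES pH 7.4, 0.28 mM EGTA, 0.1% CHAPS, 5% DMSO; reaction started with 5 microM ATP (final), 60 min at room temperature. ADP formed read by ADP-Glo luminescence.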
POLH inh: qHTS for Inhibitors of Polymerase Eta. DNA polymerase eta (Homo sapiens), Q9Y253. recombinant Pol eta, fluorescent DNA replication assay. Potency, µM (titrated, usually from 114 µM), for inactives: top-dose activity change, negative = inhibition, hits mostly inhibitors. 1.2% of 390,000 active. AID 588591, 2011; also: potency is read from the fitted curve at half-maximal effect; % is scaled to controls: 0 for no effect and ±100 for the full control effect
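Fluorescent replication assay: 50 nM final substrate added after a 15 min room-temperature compound preincubation with 10 nM enzyme. Signal taken at 0 min and again at 10 min.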
Pol kappa inh: qHTS for Inhibitors of Polymerase Kappa | Potency, µM (highest dose often 107 µM), without a hit: top-dose activity, negative = inhibition, hits mostly inhibitors | DNA polymerase kappa (Homo sapiens), Q9UBT6 | 0.53% of 400,000 active | purified Pol kappa, fluorescent DNA synthesis assay, 10 min | AID 588579, 2011; also: potency is read from the fitted curve at half-maximal effect; % is scaled to controls: 0 for no effect and ±100 for the full control effect
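10 nM Pol kappa was preincubated with compounds for 15 min at room temperature. Reaction started with 50 nM (final) substrate. Fluorescence read kinetically at 0 and 10 min.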
FEN1 inh: qHTS Assay for the Inhibitors of Human Flap endonuclease 1 (FEN1). Recombinant FEN1 flap cleavage, fluorescence, 15 min. Potency, µM (titrated, usually from 114 µM), without a hit: top-dose activity change, negative = inhibition, usual class: inhibitors. 0.35% of 390,000 active. AID 588795, 2011; also: potency is read from the fitted curve at half-maximal effect; % is scaled to controls: 0 for no effect and ±100 for the full control effect; nearly all actives have a fitted effect of over 65% in size
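Quantitative HTS format: each compound was titrated, incubated with 10 nM nuclease for 15 min at room temperature, then challenged with flap substrate at 50 nM final. Signal change over 15 min gave concentration–effect curves.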
Starred values were filed as active, the others as inactive; [ ] = another dose, or the depositor's remark. Unless noted, calls follow the shape of the dose curve; as a rule, active = well fitted curve in the direction sought with a large enough effect; inconclusive = small, poorly fitted or top-dose-only effect, or another doubt; inactive = no such curve, though single readings can be large; an effect the other way counts as inactive or inconclusive.

What do the screens show for `Cc1ccc(S(=O)(=O)N2CCCCC2)cc1NC(=O)Cn1cnnn1`?
Pol iota inh: 26%; Pol beta inh: 11%; PI5P4Ka inh: 5; POLH inh: -4%; Pol kappa inh: -6%; FEN1 inh: 13%

What do the screens show for `Cc1ccc(Nc2nnc(SC/C(O)=C(\C#N)c3nc4ccccc4[nH]3)s2)c(C)c1`?
Pol iota inh: inconclusive; Pol beta inh: -13%; PI5P4Ka inh: -60*; POLH inh: 32µM*; Pol kappa inh: -30%; FEN1 inh: -7%

How did N#CC1=C(N)SC(N)=C(C#N)C1c1c(Cl)cccc1Cl do in these assays?
Pol iota inh: inconclusive; Pol beta inh: -5%; PI5P4Ka inh: -65*; POLH inh: -21%; Pol kappa inh: -13%; FEN1 inh: 1%

How did Cn1c(=O)c(C(=O)COC(=O)c2cc(-c3ccco3)nc3ccccc23)c(N)n(CC2CC2)c1=O do in these assays?
Pol beta inh: 10µM*

What do the screens show for `COc1cc(NC(=O)COc2ccc(-n3cnnn3)cc2)c(OC)cc1Cl`?
Pol iota inh: -51%; Pol beta inh: -28%; PI5P4Ka inh: inconclusive; POLH inh: -4%; Pol kappa inh: -25%; FEN1 inh: -9%

How did COc1ccc(C(=O)NNC(=O)CN2CCC(n3nnc4cc(C(F)(F)F)ccc43)CC2)cc1 do in these assays?
Pol iota inh: 15%; Pol beta inh: -1%; POLH inh: 5%; Pol kappa inh: 0%; FEN1 inh: 0%

How did CCCCOc1ccc(C(=O)N/N=C/c2ccc(OCCN3CCCCC3)c(OC)c2)cc1 do in these assays?
Pol iota inh: inconclusive; Pol beta inh: 16µM*; PI5P4Ka inh: 11; POLH inh: inconclusive; Pol kappa inh: inconclusive; FEN1 inh: -6%

Results for Cc1oc2ccc(O)c(CN3CCCCCC3)c2c1C(=O)Nc1cccc(C(F)(F)F)c1 ?
Pol iota inh: 4%; Pol beta inh: 7%; POLH inh: -16%; Pol kappa inh: -1%; FEN1 inh: -24%

What do the screens show for `CCOC(=O)/C=C1\SCC(=O)N1Cc1nnc(-c2ccccc2Br)o1`?
Pol iota inh: inconclusive; Pol beta inh: 22µM*; PI5P4Ka inh: inconclusive; POLH inh: inconclusive; Pol kappa inh: -7%; FEN1 inh: -9%

How did COc1ccc(CN(C(=O)c2ccco2)c2ccccc2)cc1 do in these assays?
Pol iota inh: -4%; Pol beta inh: 8%; PI5P4Ka inh: -2; POLH inh: -2%; Pol kappa inh: -11%; FEN1 inh: -19%

How did O=C(NN=Cc1ccccc1OC(F)F)c1ccc(NS(=O)(=O)c2cccs2)cc1 do in these assays?
Pol iota inh: 8%; PI5P4Ka inh: -63*; POLH inh: inconclusive; Pol kappa inh: -12%; FEN1 inh: 2%

How did O=C(O)c1ccc2c(c1)C(=O)N(Cc1ccc3c(c1)OCO3)C2=O do in these assays?
Pol iota inh: inconclusive; Pol beta inh: -19%; PI5P4Ka inh: 1; POLH inh: -4%; Pol kappa inh: -11%; FEN1 inh: -7%

What do the screens show for `CCn1ncc(/C=C2/SC(=S)NC2=O)c1C`?
Pol iota inh: -8%; Pol beta inh: 6%; PI5P4Ka inh: -66*; POLH inh: -17%; Pol kappa inh: -6%; FEN1 inh: 6%

How did O=C(CCC(=O)Nc1ccccc1)N/N=C/c1ccncc1 do in these assays?
Pol iota inh: 9%; Pol beta inh: 20µM*; PI5P4Ka inh: 1; POLH inh: 7%; Pol kappa inh: 9%; FEN1 inh: 0%

Results for CC1=NN(C(=O)c2ccncc2)C(=O)C1N=Nc1ccc2ccccc2c1 (centres undefined) ?
Pol iota inh: 89µM*; PI5P4Ka inh: -10; POLH inh: inconclusive; Pol kappa inh: inconclusive; FEN1 inh: inconclusive

How did Cc1cccc(NC(=O)CSc2ccc(-c3ccco3)nn2)c1C do in these assays?
Pol iota inh: 13µM*; Pol beta inh: inconclusive; PI5P4Ka inh: -2; POLH inh: 5%; Pol kappa inh: inconclusive; FEN1 inh: -1%

How did COc1cc(OC)c(/C=C/c2ccc3ccccc3[n+]2C)c(OC)c1 do in these assays?
Pol iota inh: inconclusive; Pol kappa inh: -33%; FEN1 inh: 25µM*

Results for COc1ccc2oc(=O)c(C(=O)N3CCN(C(=O)c4ccco4)CC3)cc2c1 ?
Pol iota inh: 103%; Pol beta inh: 14%; PI5P4Ka inh: 2; POLH inh: -11%; Pol kappa inh: 0%; FEN1 inh: 2%

What do the screens show for `Cc1ccc(/C=C/C(=O)Nc2nnc(SCc3ccc(C#N)cc3)s2)o1`?
Pol iota inh: 40µM*; Pol beta inh: 21%; PI5P4Ka inh: -72*; POLH inh: inconclusive; Pol kappa inh: inconclusive; FEN1 inh: 19%

What do the screens show for `C/C=C\C=C\C(=O)N1CC2(CC(c3cccc(NC(=O)CC(c4ccccc4)c4ccccc4)c3)=NO2)C[C@H]1C(N)=O` (some centres undefined)?
Pol iota inh: inconclusive; Pol beta inh: -5%; PI5P4Ka inh: -71*; POLH inh: inconclusive; Pol kappa inh: -22%; FEN1 inh: -1%

Results for Cc1ccc2oc(=O)c(/C=C(\O)c3sc(C)nc3C)nc2c1 ?
Pol iota inh: 110%; Pol beta inh: 83%; PI5P4Ka inh: -2; POLH inh: -16%; Pol kappa inh: -2%; FEN1 inh: -5%

What do the screens show for `O=C(NC1CC(=O)N(c2cccc(F)c2)C1)c1ccc2c(c1)OCO2` (centres undefined)?
Pol iota inh: 25%; Pol beta inh: -1%; POLH inh: -6%; Pol kappa inh: -9%[60.1 µM]; FEN1 inh: 20%

Results for COc1ccc(C(NC(=O)/C=C/c2ccco2)c2ccc(OC)cc2)cc1 ?
Pol iota inh: inconclusive; Pol beta inh: 16µM*; PI5P4Ka inh: -28; POLH inh: inconclusive; Pol kappa inh: -7%; FEN1 inh: 5%

Results for COCOc1cc(O)c2c(=O)c(OCOC)c(-c3ccc(OCOC)c(OCOC)c3)oc2c1 ?
Pol iota inh: inconclusive; PI5P4Ka inh: 0; POLH inh: inconclusive; Pol kappa inh: 79µM*; FEN1 inh: -13%

What do the screens show for `CSC1=C(C#N)C2(CCCC2)C(C#N)=C(N)N1`?
Pol beta inh: 8%

Screens deposited in PubChem BioAssay by National Center for Advancing Translational Sciences (NCATS).
